Measured values published in PubChem BioAssay (NCATS).
Results filed as inconclusive are left out. Where a call stands in place of a potency, no number is given. Activity calls are given as the source filed them. Calls come from the whole dose curve; as a rule, active = well fitted curve in the direction sought with a large enough effect; inconclusive = small, poorly fitted or top-dose-only effect, or another doubt; inactive = no such curve, though single readings can be large; an effect the other way counts as inactive or inconclusive.

Assays:
[1] = target: Luciferin 4-monooxygenase (Photinus pyralis) (UniProt P08659); experiment: Biochemical firefly luciferase enzyme assay for NPC (AID 624030);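 note: purified P. pyralis luciferase at 10 nM with luciferin and ATP substrate; nearly all actives have a fitted effect of over 70% in size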; details: purified P. pyralis luciferase, luminescence, 5 min; series mostly up to 58.6 µM
In short: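 Purified P. pyralis luciferase at 10 nM in 50 mM Tris Acetate (final), luminescence read within 5 minutes of enzyme addition to compounds. Activity normalised to PTC124 versus DMSO; concentration-response curves classed by r2, magnitude and activity.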

[2] = S16 Schwann cell viability assay (CellTiter-Glo assay) (AID 624031); details: S16 rat Schwann cells viability, 24 h; series mostly up to 57.5 µM; note: nearly all actives have a fitted effect of over 70% in size; note: potency is the fitted concentration of half-maximal effect
In short: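 Luminescent ATP read-out (CellTiter-Glo) after 24 h compound exposure of native S16 rat Schwann cells at 37 °C. Signals were normalized between cell-free wells and DMSO-treated cells, set as 0% activity.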

[3] = target: Voltage-gated inwardly rectifying potassium channel KCNH2 (Homo sapiens) (UniProt Q12809); experiment: qHTS Assay for Small Molecule Inhibitors of the Human hERG Channel Activity (AID 588834); details: U2OS BacMam hERG, FluxOR thallium flux fluorescence; series mostly up to 46.1 µM;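 note: lower thallium flux fluorescence means stronger hERG block; nearly all actives have a fitted effect of over 50% in size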; note: potency is the fitted concentration of half-maximal effect
In short: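 Blockade is seen as reduced FluxOR thallium-flux fluorescence in U2OS cells expressing hERG from a BacMam construct, in Opti-MEM with 2% FCS. Concentration-response data fitted to the Hill equation for AC50.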

Sequence of Voltage-gated inwardly rectifying potassium channel KCNH2 (Homo sapiens) (Q12809 whole entry, looked up): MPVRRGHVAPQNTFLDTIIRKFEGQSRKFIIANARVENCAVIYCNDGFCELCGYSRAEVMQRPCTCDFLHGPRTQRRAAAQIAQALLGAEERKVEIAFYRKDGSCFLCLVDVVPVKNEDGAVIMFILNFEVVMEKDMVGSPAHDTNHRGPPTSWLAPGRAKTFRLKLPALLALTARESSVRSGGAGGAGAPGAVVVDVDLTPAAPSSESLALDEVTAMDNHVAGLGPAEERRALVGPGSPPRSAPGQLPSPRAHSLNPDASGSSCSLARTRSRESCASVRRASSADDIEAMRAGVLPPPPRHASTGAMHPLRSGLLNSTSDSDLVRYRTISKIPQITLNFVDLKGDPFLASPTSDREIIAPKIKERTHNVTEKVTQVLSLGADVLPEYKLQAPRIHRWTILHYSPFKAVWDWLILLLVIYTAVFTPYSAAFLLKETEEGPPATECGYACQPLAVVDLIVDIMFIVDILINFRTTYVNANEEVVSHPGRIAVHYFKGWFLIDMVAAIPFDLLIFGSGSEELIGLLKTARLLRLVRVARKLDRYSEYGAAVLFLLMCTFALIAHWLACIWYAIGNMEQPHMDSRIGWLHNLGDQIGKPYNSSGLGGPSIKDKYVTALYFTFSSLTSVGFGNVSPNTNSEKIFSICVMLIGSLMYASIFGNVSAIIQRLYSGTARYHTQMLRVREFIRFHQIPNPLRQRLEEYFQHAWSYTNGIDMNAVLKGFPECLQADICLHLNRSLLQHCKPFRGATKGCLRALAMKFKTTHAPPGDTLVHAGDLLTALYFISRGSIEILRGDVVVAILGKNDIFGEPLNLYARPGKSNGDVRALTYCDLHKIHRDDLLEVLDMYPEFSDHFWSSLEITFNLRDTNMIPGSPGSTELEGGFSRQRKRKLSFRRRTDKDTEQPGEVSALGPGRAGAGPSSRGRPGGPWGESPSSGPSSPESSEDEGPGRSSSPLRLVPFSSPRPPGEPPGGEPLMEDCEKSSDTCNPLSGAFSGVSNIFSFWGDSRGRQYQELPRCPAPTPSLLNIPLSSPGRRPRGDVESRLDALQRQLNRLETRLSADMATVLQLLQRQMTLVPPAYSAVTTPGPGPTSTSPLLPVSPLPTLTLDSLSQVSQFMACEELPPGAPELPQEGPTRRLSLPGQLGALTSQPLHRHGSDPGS
Sequence of Luciferin 4-monooxygenase (Photinus pyralis) (P08659 whole entry, looked up): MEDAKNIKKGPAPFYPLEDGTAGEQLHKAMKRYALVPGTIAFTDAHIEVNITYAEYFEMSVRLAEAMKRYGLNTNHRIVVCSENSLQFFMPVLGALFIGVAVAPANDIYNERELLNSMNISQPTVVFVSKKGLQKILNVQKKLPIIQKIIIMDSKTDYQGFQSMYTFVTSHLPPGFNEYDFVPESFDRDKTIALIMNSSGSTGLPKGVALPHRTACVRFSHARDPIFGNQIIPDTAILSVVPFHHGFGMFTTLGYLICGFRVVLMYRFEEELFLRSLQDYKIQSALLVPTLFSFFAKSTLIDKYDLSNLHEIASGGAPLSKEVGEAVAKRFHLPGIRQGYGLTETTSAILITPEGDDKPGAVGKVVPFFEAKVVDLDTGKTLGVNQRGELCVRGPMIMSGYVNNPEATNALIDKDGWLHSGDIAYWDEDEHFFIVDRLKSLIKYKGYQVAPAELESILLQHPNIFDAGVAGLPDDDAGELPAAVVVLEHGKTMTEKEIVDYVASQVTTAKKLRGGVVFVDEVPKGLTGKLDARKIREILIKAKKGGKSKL

SMILES | Potency [1] | Potency [2] | Potency [3]
CC1(C)OC[C@@H](COC(=O)CCc2ccc(OC[C@@H](O)CNCCNC(=O)N3CCOCC3)cc2)O1 | inactive | – | –
CCCN1CCCC[C@H]1C(=O)Nc1c(C)cccc1C | inactive | inactive | –
COc1cc2c(cc1OC)C(C(C(=O)N(CCc1ccc(OC)c(OC)c1OC)CCc1ccc(OC)c(OC)c1OC)c1ccccc1)=NCC2 (centres undefined) | – | inactive | –
CC(C)COC(=O)OCN1C(=O)CN(CCN2CC(=O)N(COC(=O)OCC(C)C)C(=O)C2)CC1=O | inactive | inactive | –
O=C1[C@H]2CCCC[C@H]2C(=O)N1CCCCN1CCN(c2nsc3ccccc23)CC1 | – | 32.2 µM (active) | 5.01 µM (active)
CN1C(CCl)Nc2cc(Cl)c(S(N)(=O)=O)cc2S1(=O)=O (centres undefined) | – | inactive | inactive
Cc1c(N(C)CS(=O)(=O)O)c(=O)n(-c2ccccc2)n1C | – | inactive | inactive
CCCCOc1ccc(OCCCN2CCOCC2)cc1 | inactive | inactive | –
Cc1ccc(C(=O)C(C)CN2CCCCC2)cc1 (centres undefined) | – | inactive | –
CC(C)NC[C@@H](O)COc1cccc2ccccc12 | inactive | inactive | –
CCCCCCCCCCCCCCCCCC(=O)OCC(O)CO (centres undefined) | – | inactive | inactive
CC(C)N=C(N)/N=C(\N)Nc1ccc(Cl)cc1 | inactive | inactive | –
CCCOC(C(=O)OC1CCN(C)CC1)(c1ccccc1)c1ccccc1 | – | inactive | –
COC(=O)CCc1ccc(OCC(O)CNC(C)C)cc1 (centres undefined) | inactive | – | –
COC(=O)[C@@H]1CC2=CC(=O)CC[C@]2(C)[C@@]23O[C@@H]2C[C@@]2(C)[C@@H](CC[C@@]24CCC(=O)O4)[C@H]13 | – | inactive | inactive
CO/N=C1\CN(c2nc3c(cc2F)c(=O)c(C(=O)O)cn3C2CC2)CC1CN (centres undefined) | inactive | inactive | –

SMILES | Potency [1] | Potency [2] | Potency [3]
COc1cccc(CCc2ccccc2OCC(CN(C)C)OC(=O)CCC(=O)O)c1 (centres undefined) | inactive | – | –
COC(=O)[C@H]1[C@H]2C[C@H]3c4[nH]c5ccccc5c4CCN3C[C@H]2CC[C@@H]1O | inactive | inactive | –
CCN(CCCc1ccccc1)CCCc1ccccc1 | inactive | inactive | –
COc1ccc(C2C(=O)c3ccccc3C2=O)cc1 | inactive | inactive | –
COc1cc2c(cc1OC)C(=O)C(CC1CCN(Cc3ccccc3)CC1)C2 (centres undefined) | inactive | – | –
NCCCC[C@H](N[C@@H](CCc1ccccc1)C(=O)O)C(=O)N1CCC[C@H]1C(=O)O | inactive | inactive | –
CN(C(=O)CN(CCO)CC(=O)N(C)C(C)(C)Cc1ccccc1)C(C)(C)Cc1ccccc1 | inactive | inactive | –
CCCCCCC[N+](CC)(CC)CCCCc1ccc(Cl)cc1 | – | inactive | –
CCOc1ccc(Cc2nccc3cc(OCC)c(OCC)cc23)cc1OCC | inactive | inactive | –
C[C@H]1[C@H](NC(=O)/C(=N/OC(C)(C)C(=O)O)c2csc(N)n2)C(=O)N1S(=O)(=O)O (stereo in doubt) | inactive | inactive | –
COc1ccc(CCN2CCC(Nc3nc4ccccc4n3Cc3ccc(F)cc3)CC2)cc1 | inactive | 16.1 µM (active) | –
Cc1c(C(N)=O)cc([N+](=O)[O-])cc1[N+](=O)[O-] | – | inactive | inactive
O=S1(=O)c2cccc3cccc(c23)N1CCCN1CCN(c2ccc(F)cc2)CC1 | inactive | inactive | –
Cc1ccc(Nc2c(F)cccc2Cl)c(CC(=O)O)c1 | inactive | – | –
CCN1CCC[C@H]1CNC(=O)c1c(OC)ccc(Br)c1OC | – | inactive | –
O=C1OCCN1/N=C/c1ccc([N+](=O)[O-])o1 | inactive | inactive | –
